For 40 sequences, sensor-assay potency score (higher = more potent) results are on record in the OligoGym collection.
Further: reference of the scale not given here.

The target of the first experiment is DSPP. Kind of experiment: pooled miR-30 sensor sort-seq; sequence = guide strand. Conditions: shRNA.
TATGTAGAAAAACTCTTCCCTC gave a sensor-assay potency score (higher = more potent) of -0.0837. Same read-out and setting: the same measure for TTCACTTGTATTACCCTCGTTT: 0.22; for TTACTGTCACTATCACTGCTGT: -0.164.

TTTATCCTCTTTACCTTCGTTG registered a sensor-assay potency score (higher = more potent) of -0.331. On to TACTATCTGAATTTTGACCTAT, for which the sensor-assay potency score (higher = more potent) was 0.43.

TTGTCTGTACTGTTATTGCTTC yielded a sensor-assay potency score (higher = more potent) of -0.739. Turning to TATTCTTATCAGTATTTCCATT, the sensor-assay potency score (higher = more potent) is -0.803.

In the next experiment the target is DTNBP1. The description is as above. Conditions: shRNA.
The sequence TTTCTTGTAATTCTCCAGTTGC came in with a sensor-assay potency score (higher = more potent) of -0.554. Still for that read-out and setting: with ATTTTTCTTGTAATTCTCCAGT the figure was -0.545.

In turn, TAAAACAACCTGGCTTTCCAGG showed a sensor-assay potency score (higher = more potent) of -0.923.

Take TTCCTCAAAAAACTTCTGCCGC: the sensor-assay potency score (higher = more potent) was -0.552. TGACTTGTCACTTAAAGTCTTC showed a sensor-assay potency score (higher = more potent) of -0.418. TAAGTCTTCCAGATGCAGCAGG registered a sensor-assay potency score (higher = more potent) of -0.317. On to TCACTTAAAGTCTTCAGCCCGG, for which the sensor-assay potency score (higher = more potent) was -0.801. Still for that read-out and setting: the same measure for TTTGCTTCTCTTGACTTGTCAC: 0.23; for TTTTCTTGTAATTCTCCAGTTG: -0.365. On the same count and under the same terms, the same measure for TATTTTTCTTGTAATTCTCCAG: -0.412. The same measure, in the same setting: with TCATCGGACTGAACAACGGGGG the figure was -0.232; with TCTAGTTCAGCTTTGAAGGTTT, 0.0978.

The target in the next experiment is DTX1. Described as above. Conditions: shRNA.
The sequence TGTCTCTTCTCTTCCAGCCTGG registered a sensor-assay potency score (higher = more potent) of 0.154.

In turn, TTTTGAAAAGAGCAATCGCTGG came in with a sensor-assay potency score (higher = more potent) of -0.945. Consider TCTAGGTAGCTAGCGTCCGGGT, for which the sensor-assay potency score (higher = more potent) is -1.53. Same read-out and setting: the same measure for TTGACCAGCAGGCACTGCTGGC: -1.17; for TTTAAGGTGCTTCTTCTTGGTC: -0.486; for TTGAAGTAGATGAGGTAGCAGA: -0.853. Still for that read-out and setting: the same measure for TTGTTGGGTAGATAGCAGTGGC: -0.92; for TTCTTTTGTAGAACTGCTCAGT: -0.299; for TGTATCTTCGAACCACATCCTC: -0.0113. Same read-out and setting: with TAGATGAGGTAGCAGAAGCCTA the figure was -1.12.

Consider TTGGATCCAAACTCGGTCTTGT, for which the sensor-assay potency score (higher = more potent) worked out at 0.0701. For the sequence TCTTCGAACCACATCCTCGGGA, the sensor-assay potency score (higher = more potent) was -0.159. Sequence TTGGTCTTGCGGCACACCCCGG came in with a sensor-assay potency score (higher = more potent) of -0.985. TTCACCTTCTGCATGTATCTTC came in with a sensor-assay potency score (higher = more potent) of 0.43. On the same count and under the same terms, with TTCATCTGCGACATGCTGTTGA the figure was 0.174; with TTTGTAGAACTGCTCAGTCATC, -1.13; with TAGAACTGCTCAGTCATCTGGG, 0.451. Sequence TGAGGTTGGATCCAAACTCGGT came in with a sensor-assay potency score (higher = more potent) of -0.565. For TATCTTCGAACCACATCCTCGG, the sensor-assay potency score (higher = more potent) was determined as 0.116. In turn, TATTTCTCCACCCACAGTGGGA gave a sensor-assay potency score (higher = more potent) of -0.561. As for TTTGAAAAGAGCAATCGCTGGC, the sensor-assay potency score (higher = more potent) turned out to be 0.224.
